Consider 8 compounds from PubChem BioAssay (Tox21).

In assay [1] the target is Thyrotropin receptor (Homo sapiens) (UniProt P16473). Kind of assay: qHTS assay to identify small molecule agonists of the thyroid stimulating hormone receptor (TSHR) signaling pathway (AID 1224843; calls by dose curve; also: nearly all actives have a fitted effect of over 45% in size). Summed up: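 Compounds are titrated over 15 concentrations, in triplicate, onto TSHR-HEK293 cells seeded at 800/well. Plates sit 30 min at room temperature before cAMP-d2 and anti-cAMP cryptate are added; signal is read after a further hour.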
Sequence of Thyrotropin receptor (Homo sapiens) (P16473 whole entry, looked up): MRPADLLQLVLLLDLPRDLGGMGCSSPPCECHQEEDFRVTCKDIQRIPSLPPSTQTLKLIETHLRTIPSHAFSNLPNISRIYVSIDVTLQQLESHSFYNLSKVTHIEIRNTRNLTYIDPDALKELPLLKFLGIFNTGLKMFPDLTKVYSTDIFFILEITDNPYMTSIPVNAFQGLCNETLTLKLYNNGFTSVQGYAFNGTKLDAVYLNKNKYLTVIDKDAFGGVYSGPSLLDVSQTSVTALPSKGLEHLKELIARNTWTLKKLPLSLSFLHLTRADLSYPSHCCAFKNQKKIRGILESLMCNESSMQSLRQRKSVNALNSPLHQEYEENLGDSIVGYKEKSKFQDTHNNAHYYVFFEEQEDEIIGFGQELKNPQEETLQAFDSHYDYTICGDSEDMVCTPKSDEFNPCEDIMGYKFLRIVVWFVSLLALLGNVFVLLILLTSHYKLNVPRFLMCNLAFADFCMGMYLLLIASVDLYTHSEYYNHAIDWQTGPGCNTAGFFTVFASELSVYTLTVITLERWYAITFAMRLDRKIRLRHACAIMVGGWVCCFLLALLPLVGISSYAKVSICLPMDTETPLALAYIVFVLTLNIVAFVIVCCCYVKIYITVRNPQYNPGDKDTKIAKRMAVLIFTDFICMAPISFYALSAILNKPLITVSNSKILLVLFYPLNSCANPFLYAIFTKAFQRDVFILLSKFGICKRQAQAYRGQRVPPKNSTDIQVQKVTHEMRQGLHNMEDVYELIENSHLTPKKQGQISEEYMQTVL

A short description of assay [2]: qHTS assay to identify small molecule agonists of the hypoxia (HIF-1) signaling pathway - cell viability counter screen (AID 1224844; calls by dose curve; also: nearly all actives have a fitted effect of over 50% in size). A digest of the protocol:
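Cytotoxicity was measured in parallel with the HRE-driven beta-lactamase readout: after 17 hrs of compound exposure at 37C, HRE-bla ME-180 cells received CellTiter-Glo and luminescence was recorded 30 min later.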
A general note: qHTS replaces the single test concentration by a dilution series.

A short description of assay [3]: qHTS assay to identify small molecule agonists of H2AX (AID 1224845; active = well fitted activation curve with a large enough effect in the signal ratio in the repeat runs, not every such curve was filed as active; the % refers to the signal ratio). A digest of the protocol:
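Wild-type CHO-K1 cells plated overnight, then exposed 3 hr at 37C to compounds at 15 concentrations (0.76% DMSO). Lysed, then HTRF anti-pH2AX(S139)-cryptate/anti-H2AX-d2 detection after 24 hr at room temperature; emissions 665 and 620 nm.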

Assay [4] in a line: qHTS assay to identify small molecule agonists of the hypoxia (HIF-1) signaling pathway (AID 1224846; active = well fitted activation curve with a large enough effect in the signal ratio in the repeat runs, not every such curve was filed as active; the % refers to the signal ratio). Summed up:
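Compounds from the Tox21 10K library, dissolved in DMSO, are tested for induction of a hypoxia response element–controlled beta-lactamase reporter in ME-180 cells. Exposure lasts 17 hrs at 37C after a 5 hr settling period, followed by CCF4-AM FRET substrate.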

Assay [5] is described as follows: qHTS assay to identify small molecule agonists of H2AX - cell viability counter screen (AID 1224847; calls by dose curve; also: top concentration of the series differs between compounds; nearly all actives have a fitted effect of over 30% in size). A digest of the protocol:
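Read-out: CellTiter-Glo luminescence, 30 min RT. Cells: wild-type CHO-K1, 1000/well, 10% FBS, plated overnight at 37C. Treatment: 15 concentrations, 3 hr, 37C, 0.76% DMSO.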

Assay [6] is described as follows: qHTS RealTime-Glo MT Cell Viability Assay in HEK293 cells - 32 hour (AID 1224868). Also: nearly all actives have a fitted effect of over 50% in size. Also: potency is read from the fitted curve at half-maximal effect. A digest of the protocol: (§1)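 Tox21 10K qHTS, HEK293, 600 cells/well, RealTime-Glo reagent co-dispensed with cells; 5 h preincubation, compound by pintool, 37 C, luminescence at 0–40 h.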
Assay [7] is described as follows: A CellTox Green Cytotoxicity Assay to monitor cytotoxicity in HEK293 cells - 0 hour (AID 1224869). Also: nearly all actives have a fitted effect of over 50% in size. Summed up: (§2)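 Cells (HEK293, 600/well) and dye reagent are dispensed together. After 5 h at 37 C, 23 nL compound is pinned in. Plates stay at 37 C for 40 h with fluorescence read at 0h, 8h, 16h, 24h, 32h and 40h.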
Assay [8] in a line: qHTS RealTime-Glo MT Cell Viability Assay in HepG2 cells - 40 hour (AID 1224870). Also: nearly all actives have a fitted effect of over 50% in size. A digest of the protocol:
(§3)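 HepG2 cells mixed with RealTime-Glo MT reagents (NanoLuc plus cell-permeant prosubstrate) were seeded at 600 cells/well, incubated 5 h at 37 C/5% CO2, then pinned with compounds in DMSO; nonlytic luminescence tracked viability during 40 h treatment.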

Assay [9] is described as follows: A CellTox Green Cytotoxicity Assay to monitor cytotoxicity in HEK293 cells - 40 hour (AID 1224871). Also: nearly all actives have a fitted effect of over 45% in size. Summed up:
as §2

Assay [10] is described as follows: qHTS RealTime-Glo MT Cell Viability Assay in HEK293 cells - 16 hour (AID 1224872). Also: nearly all actives have a fitted effect of over 50% in size. Also: potency is read from the fitted curve at half-maximal effect. A digest of the protocol: as §1
A short description of assay [11]: qHTS RealTime-Glo MT Cell Viability Assay in HepG2 cells - 8 hour (AID 1224873). Also: nearly all actives have a fitted effect of over 55% in size. A digest of the protocol:
as §3

Assay [12] in a line: qHTS RealTime-Glo MT Cell Viability Assay in HEK293 cells - 40 hour (AID 1224874). Also: nearly all actives have a fitted effect of over 50% in size. Also: potency is read from the fitted curve at half-maximal effect. To be noted: RealTime-Glo luminescence; max response: stronger effect = lower value. A digest of the protocol: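 Real-time viability in HEK293: signal arises when living cells convert a prosubstrate for NanoLuc in the medium, so luminescence tracks viable cell number. Compound (23 nL, DMSO) added 5 h post-seeding; kinetic reads at 0–40 h, 37 C.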

Assay [13] can be described thus: A CellTox Green Cytotoxicity Assay to monitor cytotoxicity in HEK293 cells - 24 hour (AID 1224875). Also: nearly all actives have a fitted effect of over 45% in size. A digest of the protocol: as §2
Assay [14] is described as follows: A CellTox Green Cytotoxicity Assay to monitor cytotoxicity in HepG2 cells - 16 hour (AID 1224876). Also: nearly all actives have a fitted effect of over 45% in size. Also: potency is read from the fitted curve at half-maximal effect. Summed up: (§4)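 Cells and non-lytic dye reagent are dispensed together (600 HepG2 cells/well) and incubated 5 h before DMSO compound transfer. Kinetic fluorescence is then recorded in the same wells during 40 h at 37 C.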
The nature of assay [15]: qHTS RealTime-Glo MT Cell Viability Assay in HepG2 cells - 32 hour (AID 1224877). Also: nearly all actives have a fitted effect of over 55% in size. Summed up: (§5)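 Cells + NanoLuc/prosubstrate dispensed (600 cells/well) → 5 h at 37 C/5% CO2 → compounds in DMSO transferred → 40 h incubation at 37 C, luminescence read at 0, 8, 16, 24, 32, 40 h.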
Assay [16] is described as follows: A CellTox Green Cytotoxicity Assay to monitor cytotoxicity in HepG2 cells - 24 hour (AID 1224878). Also: nearly all actives have a fitted effect of over 45% in size. Also: potency is read from the fitted curve at half-maximal effect. A digest of the protocol: as §4
Assay [17] in a line: A CellTox Green Cytotoxicity Assay to monitor cytotoxicity in HepG2 cells - 40 hour (AID 1224879). Also: nearly all actives have a fitted effect of over 40% in size. A digest of the protocol: as §4
Assay [18] is described as follows: qHTS assay to identify small molecule antagonists of the estrogen related receptor (ERR) signaling pathway from Tox21 library (AID 1224848). Also: nearly all actives have a fitted effect of over 50% in size. A digest of the protocol: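 First, 2,000 ERR cells per well were plated and held 6 h at 37 C/5% CO2. Next, compounds in DMSO were pinned in and left 18 h at 37 C. Finally, ONE-Glo was added and luminescence read after 30 min at room temperature.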

Assay [19] in a line: qHTS assay to identify small molecule agonists of the estrogen related receptor (ERR) signaling pathway from Tox21 library (AID 1224849; calls by dose curve; also: nearly all actives have a fitted effect of over 15% in size). To be noted: ERR reporter cell line, ONE-Glo luciferase, 18 h; at 92.4 µM (top of the series) unless noted. A digest of the protocol:
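Cells carrying the ERR reporter were plated and allowed to settle for 6 h, exposed to library compounds for 18 h at 37 C, then lysed with ONE-Glo and luminescence measured.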

Assay [20] can be described thus: qHTS RealTime-Glo MT Cell Viability Assay in HepG2 cells - 24 hour (AID 1224867). Also: nearly all actives have a fitted effect of over 50% in size. A digest of the protocol:
as §5

Values without a mark were called inactive. Records with an inconclusive call do not appear. Calls of active or inactive are those of the source. Unless noted, calls follow the shape of the dose curve; as a rule, active = well fitted curve in the direction sought with a large enough effect in the repeat runs; inconclusive = weak or mixed curves; inactive = no such curve, though single readings can be large; an effect the other way counts as inactive or inconclusive.
% is scaled to controls: 0 for no effect and ±100 for the full control effect.

With `Cc1ccccc1S(N)(=O)=O`, the Potency entry in assay [1], in assay [2], in assay [3], in [5], in assay [6] and in [7] was “inactive” in each case. In addition, the Potency result in assay [8], in [9], in [10], in [11], in assay [13] and in [14] was “inactive” each time. Further, the Potency entry in [15], in [16] and in [17] was “inactive” each time. Besides, the result in assay [4] was inactive. Moreover, the max response in [12] was 8.27%.

For `O=NN(CCCl)C(=O)NCCCl`, the Potency entry in assay [1], in [2], in assay [3], in assay [5], in [18] and in assay [20] was “inactive” each time. Further, the Potency entry in assay [7], in [8], in assay [9], in [10], in [11] and in [13] was “inactive” in each case. Moreover, the Potency entry in assay [15] was “inactive”. Besides, in [19], the activity change, positive = activation was 2.54% [at 42.5 µM]. Besides, the max response in assay [12] is 8.5%. Further, the Potency in [14] and in assay [16] was 4.77 µM (active) in each case.

Take `COc1ccc(C)cc1`: the Potency result in [1], in assay [2], in assay [3], in [20], in assay [6] and in assay [7] was “inactive” each time. Also, the Potency result in assay [8], in [9], in assay [10], in assay [11], in assay [13] and in assay [14] was “inactive” throughout. The Potency entry in [15], in assay [16] and in assay [17] was “inactive” in each case. The outcome in [4] was inactive. In addition, the max response in assay [12] is 9.25%.

As to `Cc1ccc2c(c1[N+](=O)[O-])C(=O)c1ccccc1C2=O`, the Potency result in assay [1], in [2], in assay [3], in [18], in assay [20] and in [7] was “inactive” each time. Moreover, the Potency entry in [8], in [9], in assay [11], in assay [13], in [15] and in assay [16] was “inactive” in each case. Further, in assay [17], the Potency result is “inactive”. Besides, the call in assay [4] was inactive. For the same compound, the Potency in [6] and in [12] was 0.958 µM (active) throughout.

On to `O=C(O)c1ccc(O)cc1O`, for which the Potency entry in assay [1], in [2], in assay [3], in assay [5], in [18] and in [20] was “inactive” each time. In addition, the Potency entry in assay [7], in assay [8], in [9], in [10], in [11] and in [13] was “inactive” each time. Moreover, the Potency result in [14], in [15], in assay [16] and in [17] was “inactive” in each case. Besides, the max response in assay [12] was -2.47%.

Turning to `CC(CN(CCN(CC(C)OCCO)CC(C)OCCO)CC(C)OCCO)OCCO` (stereo not given), the Potency result in assay [1], in assay [2], in assay [3], in assay [7], in assay [8] and in assay [11] was “inactive” throughout. The Potency result in assay [13], in assay [14] and in [15] was “inactive” in each case. In addition, the result in assay [4] was inactive. Also, the Potency in [6] was 23.7 µM (active); in assay [10], 18.8 µM (active); in assay [12], 23.7 µM (active).

In the case of `O=C(NC(Cc1cc(=O)[nH]c2ccccc12)C(=O)O)c1ccc(Cl)cc1` (stereo not given), the Potency result in [1], in assay [2], in assay [3], in assay [20], in assay [6] and in [7] was “inactive” throughout. Moreover, the Potency entry in [9], in [10], in assay [11], in [13], in assay [14] and in [15] was “inactive” in each case. The Potency entry in [16] and in assay [17] was “inactive” each time. Further, the result in [4] was inactive. In addition, the max response in assay [12] was 3.38%.

On to `CCC1CCC(CCC(=O)O)C1` (stereo not given), for which the Potency result in assay [1], in assay [2], in assay [3], in assay [5], in assay [18] and in assay [20] was “inactive” in each case. The Potency entry in [6], in assay [7], in [9], in assay [10], in [11] and in [13] was “inactive” each time. In addition, the Potency result in [14], in assay [15], in assay [16] and in assay [17] was “inactive” each time. In addition, the max response in assay [12] was -15.6%.
